This passage reports Potency and outcome results from PubChem BioAssay (NCATS).

Where “and” joins values, the source holds several entries; their conditions need not be identical. Identical values can stand only once. Records with an inconclusive call do not appear. A structure can be active in one record and inactive in another. Calls of active or inactive are those of the source. Unless noted, the call rests on the fitted dose curve; in most records, active means well fitted curve in the direction sought with a large enough effect; inconclusive means small, poorly fitted or top-dose-only effect, or another doubt; inactive means no such curve, though single readings can be large; an effect the other way counts as inactive or inconclusive.

A short description of test [1]: qHTS assay for measurement of the activity of small molecule inhibitors on Zika virus induced Caspase-3 activity in human iPSC derived neural progenitor cells (hNPCs) (AID 1224857). Further: nearly all actives have a fitted effect of over 65% in size. Further: potency means the concentration at half of the fitted maximal effect. The following applies: hNPCs ZIKV-induced caspase-3/7, Caspase-Glo luminescence, 6 h; series mostly up to 45.7 µM. The essentials:
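After overnight (16–20 h) culture at 350 cells/well, hNPCs get compound, then ZIKV 2 FFU/cell one hour later. Six hours on, Caspase-Glo 3/7 is added and luminescence measured.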

A short description of test [2]: qHTS assay for measurement of the activity of small molecule inhibitors on Zika virus induced Caspase-3 activity in human astrocytoma cells (AID 1224859). Further: potency means the concentration at half of the fitted maximal effect. The following applies: SNB-19 ZIKV-induced caspase-3/7, luminescence, 6 h; series mostly up to 45.7 µM. The essentials:
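Inhibition of Zika-induced caspase-3/7 activity: SNB-19 cells, 1 h compound pretreatment, ZIKV 2 FFU/cell for 6 h at 37 C, Caspase-Glo luminescence read-out.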

Test [3] in a line: qHTS Screen of the MIPE 4.0 Collection Against Ewings Sarcoma (RDES) (AID 1259252). Further: nearly all actives have a fitted effect of over 35% in size. Further: potency means the concentration at half of the fitted maximal effect. The following applies: RD-ES Ewing sarcoma viability, CellTiter-Glo, 48 h; series mostly up to 45.8 µM. The essentials: (§1)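 Cells plated in serum-containing RPMI (5% FBS) and treated with compound dilutions for 48 h. Readout luminescent viability; normalization relied on vehicle (no inhibition) and media-only columns (full inhibition).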

Test [4] in a line: qHTS Screen of the MIPE 4.0 Collection Against Ewings Sarcoma (TC71) (AID 1259253). Further: nearly all actives have a fitted effect of over 40% in size. Further: potency means the concentration at half of the fitted maximal effect. Conditions: TC71 Ewing sarcoma viability, CellTiter-Glo, 48 h; series mostly up to 45.8 µM. The essentials: as §1
A short description of test [5]: qHTS Screen of the MIPE 4.0 Collection Against Ewings Sarcoma (EW8) (AID 1259255). Further: nearly all actives have a fitted effect of over 35% in size. Further: potency means the concentration at half of the fitted maximal effect. Conditions: EW8 Ewing sarcoma viability, CellTiter-Glo, 48 h; series mostly up to 45.8 µM. The essentials: as §1
Test [6] is described as follows: qHTS Screen of the MIPE 4.0 Collection Against Ewings Sarcoma (TC32) (AID 1259256). Further: nearly all actives have a fitted effect of over 45% in size. Further: potency means the concentration at half of the fitted maximal effect. The following applies: TC32 Ewing sarcoma viability, CellTiter-Glo, 48 h; series mostly up to 45.8 µM. The essentials: as §1
A short description of test [7]: P-glycoprotein substrates identified in KB-8-5-11 adenocarcinoma cell line, qHTS therapeutic library screen (AID 1346987). Further: nearly all actives have a fitted effect of over 65% in size. Further: potency means the concentration at half of the fitted maximal effect. The following applies: KB-8-5-11 (P-gp overexpressing) viability, CellTiter-Glo, 72 h; series mostly up to 44.5 µM. The essentials:
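Human cervical adenocarcinoma KB-8-5-11 cells, selected in colchicine to over-express P-gp and assayed without it, were exposed for 72 h to titrated compounds. An ATP-based luminescent viability signal gave AC50.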

Test [8] can be described thus: NS1 protein of Zika virus - qHTS assay to identify small molecule inhibitors in human HEK 293 cells (AID 1347053). Further: nearly all actives have a fitted effect of over 55% in size. Further: potency means the concentration at half of the fitted maximal effect. Conditions: HEK293 ZIKV MR766 infection, NS1 TR-FRET, 24 h; series mostly up to 46.1 µM. The essentials:
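In this cell-based screen, HEK 293 cultures received compound for one hour before Zika MR766 at MOI = 0.5. NS1 was quantified 24 hours later by TR-FRET, normalized to virus-free wells and infected wells.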

Test [9] in a line: Natriuretic polypeptide receptor (hNpr1) antagonism - Pilot counterscreen GloSensor control cell line (AID 1347045; calls by dose curve). Conditions: HEK293 cGMP GloSensor cells, SNP-stimulated luminescence, 20 min; series mostly up to 38.3 µM. The essentials:
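The SNP-driven cGMP luminescence signal (50 uM, 20 min, room temperature) was measured in GloSensor HEK293 control cells. Compounds were tested as a LOPAC titration series and preincubated for 30-50 min.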

The target of test [10] is Atrial natriuretic peptide receptor 1 (Homo sapiens) (UniProt P16066). Put plainly: Natriuretic polypeptide receptor (hNpr1) antagonism - Pilot screen (AID 1347049; calls by dose curve;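 further: HEK293 cells with hNpr1 and GloSensor cGMP luciferase stimulated by 0.1 nM hNppA; agonist-evoked cGMP luminescence read 20 min after hNppA addition; potency means the concentration at half of the fitted maximal effect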). The following applies: hNpr1 cells, antagonist mode cGMP read-out; series mostly up to 57.5 µM. The essentials:
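Receptor antagonism read as cGMP-dependent luminescence in hNpr1/pGS-40F HEK293 cells: pre-read after 30 min compound exposure, post-read 20 min after hNppA agonist at 0.1 nM final, all at room temperature, protected from light; A-71915 titration as control.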

Sequence of Atrial natriuretic peptide receptor 1 (Homo sapiens) (P16066 whole entry, looked up): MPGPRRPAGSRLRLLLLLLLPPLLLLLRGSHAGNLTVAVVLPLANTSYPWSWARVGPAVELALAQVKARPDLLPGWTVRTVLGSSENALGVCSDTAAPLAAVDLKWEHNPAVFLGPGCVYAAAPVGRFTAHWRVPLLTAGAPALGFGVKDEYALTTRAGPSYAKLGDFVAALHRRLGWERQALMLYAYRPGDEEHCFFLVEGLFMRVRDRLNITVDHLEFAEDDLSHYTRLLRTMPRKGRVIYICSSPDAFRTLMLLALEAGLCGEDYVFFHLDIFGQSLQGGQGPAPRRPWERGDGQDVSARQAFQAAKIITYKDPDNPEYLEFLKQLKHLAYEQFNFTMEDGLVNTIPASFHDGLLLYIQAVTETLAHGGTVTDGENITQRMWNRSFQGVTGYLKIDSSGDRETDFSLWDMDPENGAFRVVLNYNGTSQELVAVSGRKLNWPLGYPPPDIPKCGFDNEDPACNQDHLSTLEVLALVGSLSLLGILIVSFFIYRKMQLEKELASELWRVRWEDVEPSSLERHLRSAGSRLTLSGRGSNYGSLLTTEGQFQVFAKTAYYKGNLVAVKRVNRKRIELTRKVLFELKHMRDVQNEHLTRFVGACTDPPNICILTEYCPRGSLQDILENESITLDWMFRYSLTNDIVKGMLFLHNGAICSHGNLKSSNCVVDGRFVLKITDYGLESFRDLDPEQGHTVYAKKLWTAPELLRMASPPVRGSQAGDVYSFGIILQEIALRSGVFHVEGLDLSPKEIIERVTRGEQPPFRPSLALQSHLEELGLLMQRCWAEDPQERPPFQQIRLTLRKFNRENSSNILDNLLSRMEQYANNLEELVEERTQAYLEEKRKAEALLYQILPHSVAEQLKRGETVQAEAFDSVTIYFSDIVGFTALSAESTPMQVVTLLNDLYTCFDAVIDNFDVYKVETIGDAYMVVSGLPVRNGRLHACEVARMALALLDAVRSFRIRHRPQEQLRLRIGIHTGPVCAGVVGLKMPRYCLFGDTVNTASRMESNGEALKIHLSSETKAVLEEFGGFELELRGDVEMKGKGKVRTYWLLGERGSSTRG

Take `COc1cc2nccc(Oc3ccc(NC(=O)C4(C(=O)Nc5ccc(F)cc5)CC4)cc3)c2cc1OC`: the Potency result in test [1] and in test [2] was “inactive” each time. The Potency was 1.32 µM (active) in test [3]; 2.35 µM (active) in test [4]; 1.05 µM (active) in test [5]; 1.66 µM (active) in test [6]; 16.6 µM (active) and 9.2 µM (active) in [7].

As for `COc1ccc2c(OCc3nnc4ccc(-c5ccccc5)nn34)ccnc2c1`, the Potency entry in test [1], in test [2], in [3], in test [4], in test [5] and in test [6] was “inactive” in each case. Further, the Potency entry in [7] and in test [8] was “inactive” each time.

Take `CCc1c2c(nc3ccc(O)cc13)-c1cc3c(c(=O)n1C2)COC(=O)[C@]3(O)CC`: the Potency result in [1], in test [2] and in test [6] was “inactive” throughout. Moreover, the Potency in test [3] is 0.0021 µM (active); in [4], 0.0023 µM (active); in test [5], 0.0021 µM (active); in test [7] it was 0.231 µM (active); in [8], 0.0037 µM (active).

With `COc1cc(C)c(Sc2cnc(NC(=O)c3ccc(CNC(C)C(C)C)cc3)s2)cc1C(=O)N1CCN(C(C)=O)CC1` (stereo not given), the Potency entry in test [1], in test [2] and in test [7] was “inactive” in each case. The Potency in test [3] was 14.8 µM (active); in test [4] it was 18.7 µM (active); in test [5], 3.72 µM (active); in [6], 5.9 µM (active).

In the case of `COc1cc(-c2nn(C3CCC(N4CCN(C(C)=O)CC4)CC3)c3ncnc(N)c23)ccc1NC(=O)c1cc2ccccc2n1C` (stereo not given), the Potency entry in [1], in test [2] and in [8] was “inactive” in each case. The Potency in test [3] is 1.87 µM (active); in test [4] it was 2.96 µM (active); in [5] it was 6.62 µM (active); in test [6], 3.72 µM (active); in test [7], “inactive and 20.6 µM (active)”.

On to `C[C@@H]1COC(Nc2ccc3ncnc(Nc4ccc(OCc5nccs5)c(Cl)c4)c3c2)=N1`, for which the Potency result in test [1] and in test [2] was “inactive” throughout. Besides, the Potency in test [3] is 2.64 µM (active); in test [4], 3.72 µM (active); in [5], 20.9 µM (active); in test [6], 10.5 µM (active); in test [7], 20.9 µM (active).

For `CN1CCN(Cc2ccc(NC(=O)Nc3ccc(Oc4cc(NC(=O)C5CC5)ncn4)cc3)cc2C(F)(F)F)CC1`, the Potency result in test [1] and in [2] was “inactive” throughout. In addition, the Potency is 0.372 µM (active) in test [3]; 0.132 µM (active) in [4]; 0.372 µM (active) in [5]; 0.296 µM (active) in [6]; 5.8 µM (active) in test [7]; 1.18 µM (active) in test [8].

In the case of `Cc1cc(Nc2ncnc3ccc(-c4ccc(CNCCS(C)(=O)=O)o4)cc23)ccc1Oc1ccn2ncnc2c1`, the Potency entry in test [1], in test [2], in test [7] and in test [8] was “inactive” in each case. For the same molecule, the Potency is 18.7 µM (active) in test [3], 14.8 µM (active) in [4], 16.6 µM (active) in [5] and 16.6 µM (active) in test [6].

Regarding `O=c1c2ccccc2nc2n1CCc1c-2[nH]c2ccccc12`, the values for the Potency in [1], in test [2] and in test [10] were 13.2 µM (active), 7.94 µM (active) and 1.51 µM (active), respectively. Further, the Potency entry in [3], in test [4], in test [5], in test [6], in test [7] and in test [8] was “inactive” each time. Besides, the molecule was called inactive in [9].

As for `COCCOc1ccc2c(c1)ncn2-c1ccc2cccc(N3CCC(N)CC3)c2n1`, the Potency result in [1] and in test [2] was “inactive” in each case. Also, the Potency was 18.7 µM (active) in test [3]; 14.8 µM (active) in [4]; 18.7 µM (active) in [5]; 23.5 µM (active) in test [6]; 23.5 µM (active) in test [7].

On to `CNC(=O)c1nn(C)c2c1C(C)(C)Cc1cnc(Nc3ccc(N4CCN(C)CC4)cc3)nc1-2`, for which the Potency entry in [1] and in test [2] was “inactive” throughout. Also, the Potency in [3] was 1.66 µM (active); in test [4], 1.87 µM (active); in test [5], 2.96 µM (active); in test [6], 2.35 µM (active); in [7], 2.35 µM (active) and 1.46 µM (active).

On to `Cc1cc(C(=O)N2CCN(c3cccc(Cl)c3)CC2)n(-c2ccccc2)n1`, for which the Potency result in [1], in test [2] and in [6] was “inactive” throughout. In addition, the Potency in test [3] is 0.743 µM (active); in test [4] it was 6.62 µM (active); in [5] it was 1.18 µM (active); in test [7], 372 nM (active) and 1.3 µM (active).

For `Nc1ncnc2c1c(-c1cccc(OCc3ccccc3)c1)cn2C1CC(CN2CCCC2)C1` (stereo not given), the Potency result in test [1], in test [2] and in test [8] was “inactive” in each case. The Potency in [3] was 23.5 µM (active); in [4], 5.26 µM (active); in test [5], 16.6 µM (active); in test [6], 5.26 µM (active); in test [7], 16.6 µM (active) and 6.51 µM (active).

`CCN(CC)CCNC(=O)c1ccc2nc(-c3ccccc3)c(-c3ccc(CN4CCC(n5c(=O)[nH]c6ccccc65)CC4)cc3)nc2c1`: the Potency entry in test [1] and in [2] was “inactive” throughout. The Potency in [3] is 23.5 µM (active); in [4], 23.5 µM (active); in test [5] it was 16.6 µM (active); in [6] it was 18.7 µM (active); in [7], 3.72 µM (active); in test [8] it was 3.32 µM (active).

On to `COc1ccc(F)c(F)c1C(=O)c1cnc(NC2CCN(S(C)(=O)=O)CC2)nc1N`, for which the Potency entry in test [1] and in test [2] was “inactive” in each case. For the same molecule, the Potency is 2.64 µM (active) in test [3]; 1.18 µM (active) in [4]; 3.72 µM (active) in test [5]; 2.35 µM (active) in test [6]; 3.72 µM (active) and 4.11 µM (active) in test [7]; 14.8 µM (active) in test [8].

On to `COc1cccc(Nc2c(C(N)=O)cnc3c(C)cc(S(=O)(=O)c4cccc(C(=O)N(C)C)c4)cc23)c1`, for which the Potency result in test [1], in test [2], in test [3], in test [4], in test [5] and in test [6] was “inactive” each time. For the same molecule, the Potency result in [7] and in test [8] was “inactive” in each case.

On to `CC(C)c1noc(N2CCC(COc3ccc(-c4ccc(S(C)(=O)=O)cc4)nc3)CC2)n1`, for which the Potency result in test [1], in [2], in [3], in [4], in test [5] and in test [6] was “inactive” throughout. Further, the Potency result in test [7] and in test [8] was “inactive” in each case.

On to `Nc1ncnc2c1c(-c1cnc3[nH]ccc3c1)nn2C1CCCC1`, for which the Potency entry in test [1] and in test [2] was “inactive” in each case. In addition, the Potency in [3] is 0.469 µM (active); in [4] it was 0.662 µM (active); in test [5], 2.09 µM (active); in [6], 1.05 µM (active); in [7], 590 nM (active) and 2.06 µM (active); in test [8], 16.6 µM (active).
